Some test systems named below: RPMI-8226 leukemia; OVCAR-8 ovarian; OVCAR-5 ovarian; OVCAR-4 ovarian; SK-OV-3 ovarian; IGROV1 ovarian; OVCAR-3 ovarian; HS 578T breast; NCI/ADR-RES ovarian; T-47D breast.
What all share (experiment): NCI-60 one-dose screen, 48 h (100 = growth as untreated, 0 = no growth, -100 = all killed)

“And” between values parts separate entries of the source, which are not always exact repeats. Equal entries are not always repeated. About 83,000 compounds went through this panel and 20% of them were active in at least one assay; those are over-represented in the sample as a whole.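 96-well plates, one dose, 48 hours. Percent growth reported; active if below 10.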 Values without a mark were called inactive. The source made the active and inactive calls.

As to `S=C(SSC(=S)N1CCCCC1)N1CCCCC1`, the growth in the test on RPMI-8226 leukemia (10 µM) is 105%; in the test with RPMI-8226 leukemia (100 µM), -44.7% (active); in the test on OVCAR-8 ovarian (10 µM) it was 92.4%; with OVCAR-8 ovarian (100 µM), -43.4% (active); in the test on OVCAR-5 ovarian (10 µM), 114%; in the test on OVCAR-5 ovarian (100 µM) it was -85.8% (active). Moreover, the growth was 85.2% in the test on OVCAR-4 ovarian (10 µM); -51.1% (active) in the test on OVCAR-4 ovarian (100 µM); 110% with SK-OV-3 ovarian (10 µM); 45.7% in the test on SK-OV-3 ovarian (100 µM); 99.5% in the test with IGROV1 ovarian (10 µM); 50.2% in the test with IGROV1 ovarian (100 µM). Also, the growth was 105% in the test on OVCAR-3 ovarian (10 µM); -68.7% (active) with OVCAR-3 ovarian (100 µM); 111% with HS 578T breast (10 µM); 59.7% with HS 578T breast (100 µM); 97.7% in the test on NCI/ADR-RES ovarian (10 µM); 2.3% (active) in the test with NCI/ADR-RES ovarian (100 µM). Further, the growth in the test with T-47D breast (10 µM) was 100%; with T-47D breast (100 µM) it was -28.4% (active).
In the case of `O=C1c2ccccc2C(=O)C(Cl)C1Cl` (centres undefined), the growth was 31.1% with RPMI-8226 leukemia (10 µM unless noted); 91.9% with OVCAR-8 ovarian (10 µM); 112% with OVCAR-5 ovarian (10 µM unless noted); -89% (active) in the test with OVCAR-4 ovarian (10 µM unless noted); 99.5% in the test with SK-OV-3 ovarian (10 µM unless noted); 78.4% in the test with IGROV1 ovarian (10 µM unless noted). Moreover, the growth with OVCAR-3 ovarian (10 µM unless noted) is -75.2% (active); in the test with NCI/ADR-RES ovarian (10 µM unless noted), 86.5%; with T-47D breast (10 µM unless noted), -38% (active).
Consider `CC1=C2C(=O)[C@H]3[C@@H](CC=C4C[C@@H](O)CC[C@@]43C)[C@@H]2CC[C@]12O[C@@H]1C[C@H](C)CN[C@H]1[C@H]2C`, for which the growth with RPMI-8226 leukemia (10 µM unless noted) is 92%; in the test on OVCAR-8 ovarian (10 µM), 89.3%; in the test on OVCAR-5 ovarian (10 µM unless noted), 94%; in the test on OVCAR-4 ovarian (10 µM unless noted), 96.3%; in the test on SK-OV-3 ovarian (10 µM unless noted) it was 101%; with IGROV1 ovarian (10 µM unless noted) it was 26.1%. Moreover, the growth with OVCAR-3 ovarian (10 µM unless noted) was 140%; in the test on HS 578T breast (10 µM unless noted), 118%; with NCI/ADR-RES ovarian (10 µM unless noted) it was 101%; in the test on T-47D breast (10 µM unless noted) it was 107%.
As for `COc1ccc(OC)c(/C=C/[N+](=O)[O-])c1`, the growth in the test on RPMI-8226 leukemia (10 µM unless noted) was -28.9% (active); with OVCAR-8 ovarian (10 µM), 11.8%; in the test with OVCAR-5 ovarian (10 µM unless noted), 20.2%; with SK-OV-3 ovarian (10 µM unless noted), 64.7%; with IGROV1 ovarian (10 µM unless noted), -4.14% (active); with OVCAR-3 ovarian (10 µM unless noted), -59% (active). The results for the growth in the test with HS 578T breast (10 µM unless noted), in the test with NCI/ADR-RES ovarian (10 µM unless noted) and in the test on T-47D breast (10 µM unless noted) were 4.59% (active), 17.7% and 16.6%, respectively.
In the case of `CC(=O)O[C@H]1C[C@@H]2OC3C=C(C)CCC3(C)[C@@]1(C)[C@@]21CO1` (some centres undefined), the growth was -16.3% (active) and -26.9% (active) in the test on RPMI-8226 leukemia (10 µM unless noted); -9.39% (active) and -19.9% (active) in the test on OVCAR-8 ovarian (10 µM); 6.22% (active) and 5.12% (active) in the test on OVCAR-5 ovarian (10 µM unless noted); -5.17% (active) and -15.1% (active) with OVCAR-4 ovarian (10 µM unless noted); 5.54% (active) and -8.41% (active) in the test on SK-OV-3 ovarian (10 µM unless noted); -12.6% (active) and -11.8% (active) with IGROV1 ovarian (10 µM unless noted). Also, the growth was -17.6% (active) and -41.3% (active) in the test with OVCAR-3 ovarian (10 µM unless noted); -6.29% (active) in the test on HS 578T breast (10 µM unless noted); -14% (active) and -10.5% (active) in the test with NCI/ADR-RES ovarian (10 µM unless noted); -4.55% (active) and -14.4% (active) in the test on T-47D breast (10 µM unless noted).
In the case of `CCC(=O)OC1CCn2c1nc1c2C(=O)C(C)=C(N2CC2)C1=O` (centres undefined), the growth is 2.94% (active) with RPMI-8226 leukemia (10 µM unless noted); 3.32% (active) in the test on OVCAR-8 ovarian (10 µM); 13.5% in the test with OVCAR-5 ovarian (10 µM unless noted); 13.2% in the test on OVCAR-4 ovarian (10 µM unless noted); -53.8% (active) in the test with SK-OV-3 ovarian (10 µM unless noted); -6.18% (active) with IGROV1 ovarian (10 µM unless noted). Moreover, the growth is -18.5% (active) with OVCAR-3 ovarian (10 µM unless noted), -5.47% (active) in the test with HS 578T breast (10 µM unless noted), 1.27% (active) in the test with NCI/ADR-RES ovarian (10 µM unless noted) and 70.2% in the test with T-47D breast (10 µM unless noted).
Turning to `C[C@H]1CCC/C=C/[C@@H]2C[C@H](O)C[C@H]2[C@H](O)/C=C/C(=O)O1`, the growth is -17.9% (active) with RPMI-8226 leukemia (10 µM unless noted); 32.1% in the test on OVCAR-5 ovarian (10 µM unless noted); -30.5% (active) with OVCAR-4 ovarian (10 µM unless noted); 35.9% in the test with SK-OV-3 ovarian (10 µM unless noted); -54.8% (active) with IGROV1 ovarian (10 µM unless noted); -37.4% (active) in the test with OVCAR-3 ovarian (10 µM unless noted). Also, the growth in the test with HS 578T breast (10 µM unless noted) is 57.9%; in the test on NCI/ADR-RES ovarian (10 µM unless noted), 7.27% (active); in the test with T-47D breast (10 µM unless noted) it was -26.1% (active).
For the compound `CN1CCN(c2ccc([N+](=O)[O-])c3no[n+]([O-])c23)CC1`, the growth was -36.6% (active) in the test on RPMI-8226 leukemia (10 µM unless noted); -92.7% (active) in the test with OVCAR-8 ovarian (10 µM); -15.2% (active) in the test on OVCAR-5 ovarian (10 µM unless noted); -91.8% (active) in the test with OVCAR-4 ovarian (10 µM unless noted); -97.9% (active) in the test with SK-OV-3 ovarian (10 µM unless noted); -71.5% (active) with IGROV1 ovarian (10 µM unless noted). Moreover, the growth is -88.8% (active) with OVCAR-3 ovarian (10 µM unless noted), -12% (active) with HS 578T breast (10 µM unless noted), -33.1% (active) with NCI/ADR-RES ovarian (10 µM unless noted) and -56.5% (active) in the test with T-47D breast (10 µM unless noted).
On to `COC1CC(CC2CCC(C)C(C(C)C(=O)O)O2)OC2(OC(C)(C3CCC(C)(C4OC(C5OC(O)(CO)C(C)CC5C)CC4C)O3)CC2C)C1C` (centres undefined), for which the growth in the test on RPMI-8226 leukemia (10 µM unless noted) is -45% (active); in the test with OVCAR-5 ovarian (10 µM unless noted), 14%; in the test with SK-OV-3 ovarian (10 µM unless noted), 44%; in the test with OVCAR-3 ovarian (10 µM unless noted), 9.34% (active); with HS 578T breast (10 µM unless noted), 14.3%; in the test with NCI/ADR-RES ovarian (10 µM unless noted), 36.7%. In addition, the growth in the test with T-47D breast (10 µM unless noted) is 15.9%.
As for `CC[C@@]1(O)C[C@H](OC2CC(N(C)C)C(OC3CC(O)C(OC4CCC(=O)C(C)O4)C(C)O3)C(C)O2)c2c(cc3c(c2O)C(=O)c2c(O)ccc(O)c2C3=O)[C@H]1C(=O)OC` (some centres undefined), the growth is -33.9% (active) in the test on RPMI-8226 leukemia (10 µM unless noted); 1.64% (active) in the test with OVCAR-5 ovarian (10 µM unless noted); -36.5% (active) with OVCAR-4 ovarian (10 µM unless noted); 33.1% with SK-OV-3 ovarian (10 µM unless noted); -49.2% (active) in the test with IGROV1 ovarian (10 µM unless noted); 0.51% (active) with OVCAR-3 ovarian (10 µM unless noted). Further, the results for the growth in the test with HS 578T breast (10 µM unless noted), in the test on NCI/ADR-RES ovarian (10 µM unless noted) and with T-47D breast (10 µM unless noted) were 9.34% (active), 11% and 18%, respectively.
Take `COc1cccc2c1cc([N+](=O)[O-])c1c(C(=O)O)cc3c(c12)OCO3`: the growth was 89.1% and 82.3% with RPMI-8226 leukemia (10 µM unless noted); 55.2% in the test with OVCAR-8 ovarian (10 µM); 106% and 85.3% with OVCAR-5 ovarian (10 µM unless noted); 82.8% and 141% in the test on OVCAR-4 ovarian (10 µM unless noted); 86% and 95.1% with SK-OV-3 ovarian (10 µM unless noted); 58.6% and 59.2% in the test with IGROV1 ovarian (10 µM unless noted). Also, the growth in the test on OVCAR-3 ovarian (10 µM unless noted) was 76.5% and 103%; in the test with HS 578T breast (10 µM unless noted), 107% and 110%; with NCI/ADR-RES ovarian (10 µM unless noted), 70.7% and 104%; with T-47D breast (10 µM unless noted), 91.3% and 84.2%.
For the compound `Oc1cc[c]([Hg][Cl])cc1`, the growth was 91.2% with RPMI-8226 leukemia (10 µM unless noted); 105% in the test with OVCAR-8 ovarian (10 µM); 116% in the test on OVCAR-5 ovarian (10 µM unless noted); 100% in the test on OVCAR-4 ovarian (10 µM unless noted); 135% with SK-OV-3 ovarian (10 µM unless noted); 87.8% in the test with IGROV1 ovarian (10 µM unless noted). In addition, the growth in the test on OVCAR-3 ovarian (10 µM unless noted) was 91%; with HS 578T breast (10 µM unless noted) it was 85.5%; in the test with NCI/ADR-RES ovarian (10 µM unless noted) it was 107%.
On to `COC1=C(C)C(=O)C2=C(C1=O)C(CO)N1C(C#N)C3CC4C(C1C2N1CCOC41)N3C` (centres undefined), for which the growth in the test with RPMI-8226 leukemia (10 µM unless noted) was -41.3% (active); with OVCAR-5 ovarian (10 µM unless noted) it was 11.1%; in the test on SK-OV-3 ovarian (10 µM unless noted), 42.4%; in the test with OVCAR-3 ovarian (10 µM unless noted) it was -18.7% (active); with HS 578T breast (10 µM unless noted) it was -55.2% (active); in the test on NCI/ADR-RES ovarian (10 µM unless noted), -21.4% (active). Besides, the growth in the test on T-47D breast (10 µM unless noted) is -16.8% (active).
With `CCCCCCCCCCCC1CCCC(C)N1` (centres undefined), the growth with RPMI-8226 leukemia (10 µM unless noted) was -34.7% (active); in the test with OVCAR-8 ovarian (10 µM) it was 67.3%; in the test on OVCAR-5 ovarian (10 µM unless noted) it was 88.8%; in the test on OVCAR-4 ovarian (10 µM unless noted) it was 85.5%; with SK-OV-3 ovarian (10 µM unless noted), 121%; with IGROV1 ovarian (10 µM unless noted), -40.3% (active). The growth was 90.9% with OVCAR-3 ovarian (10 µM unless noted), 64.5% with HS 578T breast (10 µM unless noted), 82.7% with NCI/ADR-RES ovarian (10 µM unless noted) and 102% in the test on T-47D breast (10 µM unless noted).
